Experimental data reported in PubChem BioAssay (NCI).
The panel holds about 79,000 compounds, 15% with a hit somewhere; the sample as a whole holds those more often. A number with no mark means an inactive call. The source made the active and inactive calls. Rule as the data show it: active = growth inhibition above about 70%; inactive = the rest.

Tests used:
[1] = NCI Yeast Anticancer Drug Screen. Data for the rad50 strain (AID 155);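 also: 0% = growth of vehicle-only cultures of the same strain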; settings: S. cerevisiae rad50 strain growth inhibition, active compounds read high
In short: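 Vehicle-treated cultures provide the reference for the growth inhibition reported for compound-exposed, repair-deficient yeast.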

[2] = NCI Yeast Anticancer Drug Screen. Data for the mec2-1 strain (AID 157); settings: S. cerevisiae mec2-1 strain, active compounds read high
In short: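 mec2-1 yeast strain, carrying an alteration in DNA damage repair or cell cycle control, was exposed to compounds; growth inhibition was measured relative to vehicle-treated controls.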

[3] = NCI Yeast Anticancer Drug Screen. Data for the sgs1 mgt1 strain (AID 161);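 also: 0% = growth of cultures given vehicle only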; settings: S. cerevisiae sgs1 mgt1 strain, active compounds read high
In short: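 This yeast growth screen uses a strain with defined DNA-repair lesions; compound-treated growth is compared with vehicle-treated growth.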

[4] = NCI Yeast Anticancer Drug Screen. Data for the cln2 rad14 strain (AID 165);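 also: 0% = growth equal to vehicle treated cultures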; settings: S. cerevisiae cln2 rad14 strain, active compounds read high
In short: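 Yeast carrying cln2 and rad14 alterations (cell cycle control and DNA damage repair) were exposed to compounds. Growth inhibition was measured against vehicle-treated controls.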

[5] = NCI Yeast Anticancer Drug Screen. Data for the bub3 strain (AID 167); settings: S. cerevisiae bub3 mutant strain, active compounds read high
In short: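 Mutant yeast screening strain plus compound; vehicle-treated cultures serve as the 0% inhibition reference.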

[6] = NCI Yeast Anticancer Drug Screen. Data for the mlh1 rad18 strain (AID 175); settings: S. cerevisiae mlh1 rad18 strain growth inhibition, active compounds read high
In short: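 Growth inhibition of the yeast strain was measured after compound exposure and expressed relative to vehicle-treated controls. The strain carries defined defects in DNA damage repair.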

[7] = at 5.0 µM (retest, dose inferred, filed as 0.5)
[8] = at 50.0 µM (retest, dose inferred, filed as 5.0)

Compound	growth inhibition [1, 7]	growth inhibition [1, 8]	growth inhibition ([1]; at 50.0 µM)	growth inhibition [2, 7]	growth inhibition [2, 8]	growth inhibition ([2]; at 50.0 µM)	growth inhibition [3, 7]	growth inhibition [3, 8]	growth inhibition ([3]; at 50.0 µM)	growth inhibition [4, 7]	growth inhibition [4, 8]	growth inhibition ([4]; at 50.0 µM)	growth inhibition [5, 7]	growth inhibition [5, 8]	growth inhibition ([5]; at 50.0 µM)	growth inhibition [6, 7]	growth inhibition [6, 8]	growth inhibition ([6]; at 50.0 µM)
CC(C)COP(=O)(OCC(C)C)C(NS(=O)(=O)c1ccccc1)(C(F)(F)F)C(F)(F)F	4%	11%	63.5%	-12%	-2%	82.7% (active)	7%	-5%	-2.35%	27%	42%	6.85%	-6%	8%	-3.8%	0%	3%	90.2% (active)
C1=C(c2ccccc2)OC(c2ccccc2)=C[P+]1(c1ccccc1)c1ccccc1	96% (active)	98% (active)	92.1% (active)	98% (active)	99% (active)	90.8% (active)	99% (active)	99% (active)	91% (active)	93% (active)	99% (active)	86.8% (active)	97% (active)	99% (active)	93% (active)	95% (active)	98% (active)	92.7% (active)
Oc1ccc(Cc2cc(Cl)cc(Cl)c2O)cc1Cl	84% (active)	100% (active)	99.5% (active)	84% (active)	99% (active)	99.7% (active)	68%	99% (active)	99.4% (active)	91% (active)	99% (active)	99.3% (active)	70% (active)	100% (active)	99.3% (active)	94% (active)	100% (active)	99.2% (active)
Cc1c2cnccc2c(C)c2c1c1ccccc1n2CCCCCCNCc1ccccc1	9%	95% (active)	99% (active)	-1%	76% (active)	99.2% (active)	1%	91% (active)	99.3% (active)	2%	83% (active)	98.2% (active)	2%	74% (active)	98.8% (active)	-3%	97% (active)	99% (active)
Fc1ccc(NC(=S)SCc2ccco2)cc1	5%	87% (active)	89% (active)	0%	71% (active)	61.6%	5%	67%	84.7% (active)	1%	24%	42.5%	-5%	34%	26.6%	1%	77% (active)	95.4% (active)
CCCCN(CCCC)CC(O)c1ccc2cc(Cl)c3ccccc3c2c1 (stereo not given)	53%	99% (active)	99.6% (active)	40%	100% (active)	99.7% (active)	85% (active)	100% (active)	99.5% (active)	41%	99% (active)	99.4% (active)	57%	99% (active)	92.2% (active)	63%	100% (active)	99.4% (active)
c1ccc(-c2cc(Nc3ccc4c(c3)OCO4)c3cc(C4CCCCC4)ccc3n2)cc1	10%	95% (active)	79% (active)	6%	96% (active)	83.9% (active)	27%	97% (active)	96.7% (active)	-8%	93% (active)	60.4%	4%	96% (active)	41.2%	7%	94% (active)	98.2% (active)
CC(=O)OCCn1c2nc(=O)[nH]c(=O)c-2nc2cc(C)c(C)cc21	-4%	18%	0.8%	0%	18%	-3.35%	1%	81% (active)	35%	-4%	2%	-42.9%	-1%	1%	8%	9%	14%	47.5%
C/C(=N\NS(=O)(=O)c1ccc(C)cc1)c1cc2ccccc2n1C	0%	85% (active)	74.9% (active)	-24%	65%	44.2%	-17%	82% (active)	63.2%	-5%	92% (active)	78.5% (active)	31%	93% (active)	60.7%	3%	86% (active)	65.2%
COc1ccccc1NC(=O)C1=CNC(C)=C(C(=O)Nc2ccccc2OC)C1/C=C/c1ccccc1 (stereo not given)	1%	18%	43.5%	-4%	1%	-0.75%	1%	17%	-1.95%	-1%	-8%	-6.3%	-2%	-8%	-1.9%	-1%	7%	15.3%
